{"source": "PubChem BioAssay AID540336", "about": "(Broad Institute, 2011)", "note": "Several values for one entry are separate records, joined by “and”; a condition that tells them apart may be missing. Equal entries are not always repeated. Out of some 330,000 compounds screened, about 520 (0.16%) were called active. The sample holds actives, similar compounds and a random draw of the others, so the mix is not that of the screen.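 Rule for the calls: active = inhibition of at least 50% in every replicate; inconclusive = best replicate reaches 50% inhibition but some replicates fall short; inactive = the rest.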 More than one record can exist for a structure, and the calls need not agree.", "data": [{"target": "Histone acetyltransferase RTT109 (Candida albicans (strain SC5314 / ATCC MYA-2876)) (UniProt Q5AAJ8)", "sequence (Q5AAJ8 whole entry, looked up)": "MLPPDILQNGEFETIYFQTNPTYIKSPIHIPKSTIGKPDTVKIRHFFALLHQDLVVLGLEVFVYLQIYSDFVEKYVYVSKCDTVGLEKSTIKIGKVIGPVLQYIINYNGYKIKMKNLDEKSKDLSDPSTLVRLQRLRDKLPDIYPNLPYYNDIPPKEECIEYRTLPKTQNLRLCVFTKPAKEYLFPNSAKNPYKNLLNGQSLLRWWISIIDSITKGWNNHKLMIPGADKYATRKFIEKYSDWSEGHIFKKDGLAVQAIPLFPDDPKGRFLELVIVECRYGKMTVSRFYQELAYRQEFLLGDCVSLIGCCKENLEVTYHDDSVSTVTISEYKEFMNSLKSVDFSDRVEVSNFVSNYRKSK", "assay": "Rtt109-Vps75 histone acetyltransferase blockade – biochemical, ThioGlo CoA-SH fluorescence, plate reader, primary screen (AID 540336)", "details": "purified Rtt109/Vps75, ThioGlo CoA-SH fluorescence, 4 h; at 34.9 µM; stronger effect = higher value", "values": [{"smiles": "CC(=O)Oc1ccc(N(C(C)=O)S(=O)(=O)c2ccc3ccccc3c2)cc1Br", "inhibition": "2.06% (inactive)"}, {"smiles": "COC(=O)C1CC2=C(CC(C)(C)CC2=O)N(c2ccccc2)C1=O", "note": "(centres undefined)", "inhibition": "-0.664% (inactive)"}, {"smiles": "O=C(Nc1ccccc1)Oc1cccc2cccnc12", "inhibition": "1.03% (inactive)"}, {"smiles": "O=C(CCC(=O)N1CCN(S(=O)(=O)c2ccc(Cl)cc2)CC1)NCc1cccc(C(F)(F)F)c1", "inhibition": "-0.722% (inactive)"}, {"smiles": "CN(C)/C=C(/C(=O)c1ccccc1)S(=O)(=O)c1ccc(Cl)cc1", "inhibition": "0.945% (inactive)"}, {"smiles": "CCN(CC)S(=O)(=O)c1cccc(NC(=O)c2ccc(S(=O)(=O)N3CCCC3)cc2)c1", "inhibition": "-3.62% (inactive)"}, {"smiles": "Cc1c[n+]([O-])ccc1[N+](=O)[O-]", "inhibition": "-8.76% (inactive)"}, {"smiles": "O=C(Nc1c(Br)cc2c(c1Br)Cc1cc([N+](=O)[O-])ccc1-2)C(Cl)Cl", "inhibition": "-4.04% (inactive)"}, {"smiles": "CC(C(=O)NC1CCS(=O)(=O)C1)N1C(=O)/C(=C/c2ccc(Cl)cc2)SC1=S", "note": "(centres undefined)", "inhibition": "180% (active)"}, {"smiles": "CC(=O)N(c1ccc2oc(=O)sc2c1)S(=O)(=O)c1ccc(C)cc1", "inhibition": "134% (active)"}, {"smiles": "CCN1CCC(O)(/C=C/c2ccc(C)cc2)C(C(=O)/C=C/c2ccc(C)cc2)C1", "note": "(centres undefined)", "inhibition": "3.59% (inactive)"}, {"smiles": "C/C(=N\\NC(=O)Cc1ccc(Cl)cc1)c1ccccn1", "inhibition": "1.88% (inactive)"}, {"smiles": "Nc1cc2c(cc1Br)-c1ccc(F)cc1C2=O", "inhibition": "-11.8% (inactive)"}, {"smiles": "Nc1ccccc1SC(C[N+](=O)[O-])c1ccccc1", "note": "(centres undefined)", "inhibition": "108% (active)"}, {"smiles": "O=C(Nc1ccc(-c2csc(Nc3cccc(C(F)(F)F)c3)n2)cc1)c1cccc(C(F)(F)F)c1", "inhibition": "-6.03% (inactive)"}, {"smiles": "COc1ccc(/C=C2/CCCc3ccccc3C2=O)cc1", "inhibition": "-1.83% (inactive)"}, {"smiles": "Cc1c(CCOC(=O)CC23CC4CC(CC(C)(C4)C2)C3)sc[n+]1Cc1ccc([N+](=O)[O-])cc1", "inhibition": "64.3% (active) and -8% (inactive)"}, {"smiles": "CCOc1cc(C=NNC(=O)CCCC(=O)NN=Cc2ccc(O)c(OCC)c2)ccc1O", "inhibition": "3.06% (inactive)"}, {"smiles": "NC(=O)c1ncn([C@@H]2O[C@H](CN=C3NS(=O)(=O)c4ccccc43)[C@@H](O)[C@H]2O)n1", "inhibition": "-1.34% (inactive)"}, {"smiles": "Cc1ccc2c(O)c(Cc3ccccc3)c(=O)[nH]c2n1", "inhibition": "3.15% (inactive)"}, {"smiles": "CCCN(C(=O)COC(=O)CNS(=O)(=O)c1ccc(NC(C)=O)cc1)C1CCS(=O)(=O)C1", "note": "(centres undefined)", "inhibition": "2.12% (inactive)"}, {"smiles": "NC(=O)C1CCN(C(=O)c2cc(S(=O)(=O)N3CCN(c4ccccc4)CC3)ccc2Cl)CC1", "inhibition": "-0.602% (inactive)"}, {"smiles": "COc1ccc(-c2ccc3c(c2)[C@@H]2C[C@H](N(C)S(=O)(=O)c4ccccc4)[C@H]([C@H](C)O)C(=O)N2CC3)cc1", "inhibition": "-7.44% (inactive)"}, {"smiles": "CC1CN(Cc2ccco2)C(=S)N(c2ccccc2)C1=O", "note": "(centres undefined)", "inhibition": "3.62% (inactive)"}, {"smiles": "O=C(Nc1ccc2c(c1)OCCO2)C1CCCN(c2ncccn2)C1", "note": "(centres undefined)", "inhibition": "-8.66% (inactive)"}, {"smiles": "CNC(=O)NC(=O)C(C)N1CCN(C/C=C/c2ccccc2)CC1", "note": "(centres undefined)", "inhibition": "-0.128% (inactive)"}, {"smiles": "CCSc1nc2sc3c(c2c(=O)n1-c1ccc(C)cc1)CCN(C)C3", "inhibition": "8.04% (inactive)"}, {"smiles": "Cc1cn(C2CC(O)C(CO)O2)c(=O)n(CCCc2ccccc2)c1=O", "note": "(centres undefined)", "inhibition": "5.62% (inactive)"}, {"smiles": "Cc1cc(C)nc(N2CCC(C(=O)Nc3ccc4c(c3)OCCO4)CC2)n1", "inhibition": "54.4% (active)"}, {"smiles": "COc1ccc(C(CNC(=O)c2cc(S(=O)(=O)Nc3cccc(C)c3)ccc2C)N2CCCC2)cc1", "note": "(centres undefined)", "inhibition": "22.1% (inactive)"}, {"smiles": "O=c1nc(NO)ccn1C1CCCO1", "note": "(centres undefined)", "inhibition": "-2.47% (inactive)"}, {"smiles": "CC(C)[C@@H](C(=O)OCC(=O)c1ccc2c(c1)NC(=O)CO2)N1C(=O)c2ccccc2C1=O", "inhibition": "2.17% (inactive)"}, {"smiles": "COc1ccc(Cl)cc1C=CC=NNC(=O)c1ccncc1", "inhibition": "-2.75% (inactive)"}, {"smiles": "NC(=O)c1ncn([C@@H]2O[C@H](CNCc3cnc(N4CCOCC4)s3)[C@@H](O)[C@H]2O)n1", "inhibition": "0.868% (inactive)"}, {"smiles": "COc1cccc(C=CC(=O)C=CC=Cc2ccccc2)c1", "inhibition": "-4.82% (inactive)"}, {"smiles": "O=C1CC(c2ccccc2)C(c2ccccc2)=NN1", "note": "(centres undefined)", "inhibition": "6.56% (inactive)"}, {"smiles": "CC1=NN(/C(=N\\c2nnc(C)s2)Nc2ccccc2)[C@H](c2ccc(C)cc2)S1", "inhibition": "-10.9% (inactive)"}, {"smiles": "COc1cccc(-c2ccc(C#N)c(SCC(=O)NCCc3ccc(Cl)cc3)n2)c1", "inhibition": "58.6% (active)"}, {"smiles": "COc1cc(OC)c(C(=O)NNC(=O)c2ccc(NS(=O)(=O)c3cccs3)cc2)cc1OC", "inhibition": "-0.841% (inactive)"}, {"smiles": "COc1cc2c(cc1OC)C1C(=O)c3cc(OS(C)(=O)=O)c(OC)cc3C1N(C)C2=O", "note": "(centres undefined)", "inhibition": "-1.27% (inactive)"}, {"smiles": "CCOC(=O)Cc1csc(NC(=O)CSc2ccc(Br)cc2)n1", "inhibition": "2.14% (inactive)"}, {"smiles": "CN(C)C(CNC(=O)c1cc2ccccc2o1)c1ccccc1", "note": "(centres undefined)", "inhibition": "2.45% (inactive)"}, {"smiles": "CCc1c(Nc2ccccc2C)nc(N)[nH]c1=O", "inhibition": "-5.27% (inactive)"}, {"smiles": "O=[N+]([O-])c1ccc(C=NN=Cc2ccc([N+](=O)[O-])cc2)cc1", "inhibition": "-12.3% (inactive)"}, {"smiles": "Cc1cccc(N2CCN(c3ccc(NC(=O)/C=C\\C(=O)O)cc3)CC2)c1", "inhibition": "3.01% (inactive)"}, {"smiles": "CC(NC(=O)c1ccccc1)C(=O)OCC(=O)Nc1cccc(S(=O)(=O)N2CCCC2)c1", "note": "(centres undefined)", "inhibition": "9.23% (inactive)"}, {"smiles": "CC(=O)OC1CCC2C3CCC4=C(CC(F)C(=O)C4)C3CCC12C", "note": "(centres undefined)", "inhibition": "-7.91% (inactive)"}, {"smiles": "COc1cccc2sc(N(CCCN(C)C)C(=O)CCS(=O)(=O)c3ccccc3)nc12", "inhibition": "83.9% (active)"}, {"smiles": "CC(C)C(=O)Nc1c2c(nn1-c1ccccc1)CSC2", "inhibition": "2.65% (inactive)"}, {"smiles": "O=C(O)c1ccc(Cn2cnc3c(=S)nc[nH]c32)cc1", "inhibition": "0.573% (inactive)"}, {"smiles": "CCCCC(=O)NC(c1ccc(OC)c(OC)c1)c1ccc2cccnc2c1O", "note": "(centres undefined)", "inhibition": "-3.23% (inactive)"}, {"smiles": "CCN(CC)CCOc1ccc2c(c1)C(=NNC(=O)c1ccccn1)c1cc(OCCN(CC)CC)ccc1-2", "inhibition": "72.5% (active)"}, {"smiles": "COc1ccccc1NC(=S)NC(=O)C(C)C", "inhibition": "-8.37% (inactive)"}, {"smiles": "C=CCCC(=O)N1C[C@H]2CON(C)[C@H]2C[C@H]1c1cccc(Nc2ccccc2)c1", "inhibition": "7.97% (inactive)"}, {"smiles": "O=C(CNC(=O)c1ccccc1F)OCC(=O)c1c[nH]c2ccccc12", "inhibition": "3.64% (inactive)"}, {"smiles": "CC(C)(C)S(=O)(=O)N1Cc2cc(CO)cc(CCO)c2[C@H]1CCO", "inhibition": "-3.04% (inactive)"}, {"smiles": "CC(C)(C)OC(=O)N1CCC(C(=O)Nc2cccc(C(=O)NCCc3ccccc3)c2)CC1", "inhibition": "15.4% (inactive)"}, {"smiles": "O=C1C=C(NS(=O)(=O)c2ccccc2)C(=O)c2ccccc21", "inhibition": "-1.13% (inactive)"}, {"smiles": "CCc1c(Nc2ccccc2Cl)nc(N)[nH]c1=O", "inhibition": "4.46% (inactive)"}, {"smiles": "N#CCSc1nc2c(c(=O)n1Cc1ccccc1)C1(CCCC1)Cc1ccccc1-2", "inhibition": "8.15% (inactive)"}, {"smiles": "CSCCC(NC(=O)COc1ccccc1)C(=O)OCc1ccc(Cl)cc1", "note": "(centres undefined)", "inhibition": "-1.24% (inactive)"}, {"smiles": "CCN(CC)CCCC(C)n1c2nc(=O)[nH]c(=O)c-2nc2cc(Cl)ccc21", "note": "(centres undefined)", "inhibition": "1.9% (inactive)"}, {"smiles": "COc1ccc(/C=C/C(=O)OCC(=O)N2CCN(S(=O)(=O)c3ccc(C)cc3C)CC2)cc1OC", "inhibition": "-12.4% (inactive)"}, {"smiles": "CCOC(=O)c1ccccc1NC(=O)CSc1nc2c(sc(=S)n2CC)c(=O)[nH]1", "inhibition": "12.6% (inactive)"}, {"smiles": "COc1cc(/C=C/c2ccc(/C=C/c3cc(OC)c(OC)c(OC)c3)cc2)cc(OC)c1OC", "inhibition": "1.49% (inactive)"}, {"smiles": "Oc1c(CN2CCCC2)cc(COCc2ccccc2)c2cccnc12", "inhibition": "-7.26% (inactive)"}, {"smiles": "CCCCc1nnc(NC(=O)CSc2nc(C)cc(=O)[nH]2)s1", "inhibition": "-0.892% (inactive)"}, {"smiles": "COCCN(C(=O)C(C)N1C(=O)c2ccccc2C1=O)c1c(N)n(CC(C)C)c(=O)[nH]c1=O", "note": "(centres undefined)", "inhibition": "-5.79% (inactive)"}, {"smiles": "Cc1ccc(S(=O)(=O)N2CCN(C(=O)COC(=O)/C=C/c3cccc(Cl)c3)CC2)c(C)c1", "inhibition": "5.03% (inactive)"}, {"smiles": "COc1cc(C(=O)N2CCN(S(=O)(=O)c3ccc(C(C)C)cc3)CC2)ccc1OCC(=O)N1CCOCC1", "inhibition": "-4.48% (inactive)"}, {"smiles": "CN(CCc1ccccc1)C(=O)c1cccc(NC(=O)Cc2cccc(NC(=O)C3CCCN(C(=O)CCc4ccccc4)C3)c2)c1", "note": "(centres undefined)", "inhibition": "10.3% (inactive)"}, {"smiles": "Cc1cccc(CC2(O)C(=O)Nc3ccccc32)n1", "note": "(centres undefined)", "inhibition": "-2.36% (inactive)"}, {"smiles": "CC(=O)Nc1cccc(-c2csc(Nc3cccc(C)n3)n2)c1", "inhibition": "65% (active)"}, {"smiles": "COc1ccc(CCNC(=O)COC(=O)c2cnc(Cl)c(Cl)c2)cc1", "inhibition": "9.18% (inactive)"}, {"smiles": "COc1ccccc1C(=O)c1ccccc1C(=O)c1ccccc1", "inhibition": "-0.662% (inactive)"}, {"smiles": "Cc1c(CCOC(=O)c2cc([N+](=O)[O-])ccc2Cl)sc[n+]1CCCCS(=O)(=O)[O-]", "inhibition": "12.5% (inactive)"}, {"smiles": "Cc1cccc(-n2c(SCC(N)=O)nc3c(c2=O)C2(CCCCC2)Cc2ccccc2-3)c1", "inhibition": "53.5% (active)"}, {"smiles": "C[N+]1(CC(O)COc2ccccc2)CCN(C(=O)c2ccc([N+](=O)[O-])cc2)CC1", "note": "(centres undefined)", "inhibition": "52.5% (active)"}, {"smiles": "Cc1ccc(S(=O)(=O)c2cc3c(=O)n4cccc(C)c4nc3n(CCc3ccccc3)c2=N)cc1C", "inhibition": "0.852% (inactive)"}, {"smiles": "CN(C)S(=O)(=O)Oc1ccccc1C(=O)Nc1ccccc1Cl", "inhibition": "58.3% (active)"}, {"smiles": "O=C(COc1ccccc1)Nc1ccc(C(=O)N2CCCC2)cc1", "inhibition": "28.7% (inactive)"}, {"smiles": "Cc1ccc(C(=O)CSc2ccccc2C(=O)O)cc1", "inhibition": "-2.24% (inactive)"}, {"smiles": "COC(=O)c1c(NC(=O)C2CC(C)=C(C)CC2C(=O)O)sc2c1CCCCC2", "note": "(centres undefined)", "inhibition": "56.5% (active)"}, {"smiles": "OCC1(CO)CC2(C1)CC(CO)(CO)C2", "inhibition": "-0.212% (inactive)"}, {"smiles": "C=CCn1c(=O)n(C)c2c(=O)n(C)c(=O)n(C)c21", "inhibition": "1.91% (inactive)"}, {"smiles": "CCCCN1CC(CO)Oc2cccc(F)c2S1(=O)=O", "note": "(centres undefined)", "inhibition": "-0.514% (inactive)"}, {"smiles": "CCCCN(C(=O)c1cccc(N2C(=O)c3ccccc3C2=O)c1)c1c(N)n(CCCC)c(=O)[nH]c1=O", "inhibition": "6% (inactive)"}, {"smiles": "O=C1c2ccccc2C(=O)C1C(=O)C1CC1", "inhibition": "0.0105% (inactive)"}, {"smiles": "C=CCNC(=O)C12CC3CC(C1)CC(C(=O)NCC=C)(C3)C2", "inhibition": "-14.4% (inactive)"}]}]}
